From the supplement of paper PMC12350171
Counter-ions that a name gives are not always drawn.

Legend:
Experiment in all cases: growth AUC normalised to DMSO control (median) (fraction of control); higher = less growth inhibition, active = hit call of the paper
Settings in all cases: 20 µM;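 active = normalised median growth AUC below 0.1 of DMSO control; inactive = AUC 0.1 or higher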
P. vulgatus RND KO = system: P. vulgatus RND KO
Outline: (§1)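 Each strain went through two overnight passages under anaerobic conditions before growth in mGAM in 96-well plates, starting at OD578 0.01, with each compound from the approved-drug library at 20 μM and 1% DMSO. Inside an anaerobic incubator, OD578 was recorded every hour for 24 h. Growth curves were cut off at entry into stationary phase, and the area under the curve was calculated by the trapezoidal rule and normalised to vehicle wells on the same plate. Reported values are medians of three biological replicates.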

P. vulgatus WT = system: P. vulgatus WT
Outline: as §1

[1] = system: S. enterica typhimurium WT
Outline: as §1

[2] = system: S. enterica typhimurium tolC KO
Outline: as §1

Measured: growth AUC normalised to DMSO control
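Also: active when median AUC fell below 0.1.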

COc1cc2/c(=N/c3ccc(Br)cc3F)nc[nH]c2cc1OCC1CCN(C)CC1 [Vandetanib]
inactive: P. vulgatus RND KO 1.1 | P. vulgatus WT 1.08 | [1] 1.02 | [2] 1.01

CC(=O)Nc1ccccc1 [Acetanilide]
inactive: P. vulgatus RND KO 0.993 | P. vulgatus WT 1 | [1] 0.997 | [2] 1.01

CCCCC1=NC2(CCCC2)C(=O)N1Cc1ccc(-c2ccccc2-c2nnn[nH]2)cc1 [Irbesartan]
inactive: P. vulgatus RND KO 0.985 | P. vulgatus WT 1 | [1] 1.01 | [2] 0.987

C[C@@H](NCCCc1cccc(C(F)(F)F)c1)c1cccc2ccccc12 [Cinacalcet hydrochloride]
inactive: P. vulgatus RND KO 1.01 | P. vulgatus WT 1.02 | [1] 1.01 | [2] 0.996

CC1=C(C)C(=O)C(C(CCCCCC(=O)O)c2ccccc2)=C(C)C1=O (stereo not drawn) [Seratrodast]
inactive: P. vulgatus RND KO 0.944 | P. vulgatus WT 0.967 | [1] 1.01 | [2] 0.999

CN[C@@H]1[C@@H](O[C@H]2O[C@H](CO)[C@@H](N)[C@H](O)[C@H]2O)OC2C[C@@H](N)[C@@H](O[C@H]3[C@H](O)[C@@H](O)[C@H](N)C[C@@H]3N)OC2[C@@H]1O (stereo partly drawn) [Apramycin]
inactive: P. vulgatus RND KO 1 | P. vulgatus WT 0.998 | [1] 1.01 | [2] 0.996

CC(C)(C)NC(=O)[C@@H]1CN(Cc2cccnc2)CCN1C[C@@H](O)C[C@@H](Cc1ccccc1)C(=O)N[C@H]1c2ccccc2C[C@H]1O [Indinavir sulfate]
inactive: P. vulgatus RND KO 1 | P. vulgatus WT 0.984 | [1] 0.997 | [2] 0.994

N=C(N)Nc1ccc(C(=O)Oc2ccc3cc(C(=N)N)ccc3c2)cc1 [Nafamostat Mesylate]
inactive: P. vulgatus RND KO 1.11 | P. vulgatus WT 1.03 | [1] 0.997 | [2] 0.999

Cc1cn(-c2cc(NC(=O)c3ccc(C)c(Nc4nccc(-c5cccnc5)n4)c3)cc(C(F)(F)F)c2)cn1 [Nilotinib]
inactive: P. vulgatus RND KO 1.03 | P. vulgatus WT 1.05 | [1] 0.994 | [2] 0.984

C[C@H](NCc1ccc(OCc2cccc(F)c2)cc1)C(N)=O [Safinamide]
inactive: P. vulgatus RND KO 1.02 | P. vulgatus WT 1.01 | [1] 0.986 | [2] 1

CC(C)=CCOc1ccc(/C=C/C(=O)c2ccc(OCC=C(C)C)cc2OCC(=O)O)cc1 [Sofalcone]
inactive: P. vulgatus RND KO 0.914 | P. vulgatus WT 0.993 | [1] 1 | [2] 0.902

COC(=O)C1=C(C)NC(C)=C(C(=O)OC2CCCN(Cc3ccccc3)C2)C1c1cccc([N+](=O)[O-])c1 (stereo not drawn) [Benidipine hydrochloride]
inactive: P. vulgatus RND KO 1.01 | P. vulgatus WT 0.968 | [1] 0.993 | [2] 0.961

CCOC(=O)[C@H](CCc1ccccc1)N[C@H]1CS[C@H](c2cccs2)CN(CC(=O)O)C1=O [Temocapril hydrochloride]
inactive: P. vulgatus RND KO 1.02 | P. vulgatus WT 1.03 | [1] 1 | [2] 1

CN(C)C(=O)COC(=O)Cc1ccc(OC(=O)c2ccc(NC(=N)N)cc2)cc1 [Camostat mesylate]
inactive: P. vulgatus RND KO 1.02 | P. vulgatus WT 1.03 | [1] 0.997 | [2] 1

CNCC[C@@H](Oc1cccc2ccccc12)c1cccs1 [(R)-Duloxetine hydrochloride]
inactive: P. vulgatus RND KO 1.02 | P. vulgatus WT 0.993 | [1] 0.999 | [2] 0.929

CCCCCOC(=O)Nc1nc(=O)n([C@@H]2O[C@H](C)[C@@H](O)[C@H]2O)cc1F [Capecitabine]
inactive: P. vulgatus RND KO 0.987 | P. vulgatus WT 0.998 | [1] 0.982 | [2] 0.994

CCCc1c2oc(C(=O)O)cc(=O)c2cc2c(=O)cc(C(=O)O)n(CC)c12 [Nedocromil sodium]
inactive: P. vulgatus RND KO 1.02 | P. vulgatus WT 1.03 | [1] 0.992 | [2] 0.995

CC1CC(OC(=O)C(O)c2ccccc2)CC(C)(C)C1 (stereo not drawn) [Cyclandelate]
inactive: P. vulgatus RND KO 0.983 | P. vulgatus WT 0.975 | [1] 1 | [2] 0.903

Nc1nc(CC(=O)Nc2ccc(CCNC[C@H](O)c3ccccc3)cc2)cs1 [Mirabegron]
inactive: P. vulgatus RND KO 1 | P. vulgatus WT 0.989 | [1] 0.991 | [2] 1

COc1ccc(C(=O)c2ccc(C)cc2)c(O)c1 [Mexenone]
inactive: P. vulgatus RND KO 0.999 | P. vulgatus WT 1 | [1] 1 | [2] 0.931

CC(=O)NS(=O)(=O)c1ccc(NC(=O)c2ccccc2C(=O)O)cc1 [Phthalylsulfacetamide]
inactive: P. vulgatus RND KO 0.999 | P. vulgatus WT 0.997 | [1] 1 | [2] 1

CCN(CC)C(=O)c1cccnc1 [Nikethamide]
inactive: P. vulgatus RND KO 0.992 | P. vulgatus WT 1 | [1] 1 | [2] 1.01
